Compound activity: PubChem BioAssay, The Scripps Research Institute Molecular Screening Center
TEAD-YAP inh: TEAD-YAP interaction inhibition, primary screen, TEAD-YAP interaction inhibitor project, luminescence, HEK-TIYL cells; actives 1.4% (n = 640,000); inhibition, % at 9.12 µM; TEAD-Gal4/YAP UAS-luciferase luminescence; AID 1259422, 2018; in the data active = inhibition above about 32%;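 note: 0% = median of test compound wells and 100% = reference inhibitor wells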
MITF inh: MITF inhibitors, primary screen, biochemical, AlphaScreen, human | Microphthalmia-associated transcription factor (Homo sapiens), O75030 | AlphaScreen MITF homodimerization, bead proximity signal | inhibition, % at 2.6 µM | actives 0.91% (n = 650,000) | AID 1259374, 2018; in the data active = inhibition above about 50%;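 note: 0% = vehicle wells with protein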
GPR151 activ: activators of human GPR151, primary screen, cell-based, PathHunter beta-arrestin, luminescence; G-protein coupled receptor 151 (Homo sapiens), Q8TDV0; PathHunter beta-arrestin GPR151 cells; activation, % at 11.2 µM; actives 1% (n = 650,000); AID 1508602, 2020; in the data active = activation above about 4.9%;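 note: 0% = median of compound wells and 100% = cells with positive control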
FBW7 activator: FBW7 E3 ligase activators, primary screen, biochemical, AlphaScreen, human | normalized activity (activation), % at 26.1 µM | actives 0.13% (n = 650,000) | AlphaScreen FBW7–phospho-cyclin E peptide binding, activator screen; in the data active = normalized activity above about 1.9%;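 note: purified mutant Fbw7 with reduced substrate affinity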
GPR151 conf act: GPR151 activators, triplicate retest, confirmation, cell-based, PathHunter beta-arrestin, luminescence | GPR151 PathHunter beta-arrestin cells, 90 min; % of EA-reagent control over plate median | shares compounds with GPR151 activ | AID 1508609, 2020 | 6,700 tested, under 10 active | activation, % at 11.2 µM;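 active = mean percent activation across replicates above the confirmation screen cutoff of 4.91%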
GPR119 counter: GPR119 activators in beta-arrestin cells, counter-screen for GPR151 activator project, cell-based, PathHunter beta-arrestin, luminescence, triplicate. 90 min; 0 = compound-well median, 100 = enzyme-acceptor control. shares compounds with GPR151 activ. actives 0.3% (n = 6,700). activation, % at 11.2 µM;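 active = mean percent activation in the counterscreen above 29.09%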;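 note: counterscreen on off-target GPR119 to flag nonselective hits from the GPR151 activator screen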
Target sequence (Q8TDV5 whole entry, looked up): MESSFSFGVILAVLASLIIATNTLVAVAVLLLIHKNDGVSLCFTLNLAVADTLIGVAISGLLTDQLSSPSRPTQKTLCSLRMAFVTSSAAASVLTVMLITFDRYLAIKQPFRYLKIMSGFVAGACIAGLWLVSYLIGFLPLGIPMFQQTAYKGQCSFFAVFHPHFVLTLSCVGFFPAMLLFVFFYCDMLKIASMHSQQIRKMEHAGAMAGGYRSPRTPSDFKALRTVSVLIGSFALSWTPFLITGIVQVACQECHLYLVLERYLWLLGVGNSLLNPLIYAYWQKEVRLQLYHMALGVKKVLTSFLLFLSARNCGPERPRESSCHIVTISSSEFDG
The depositor's hits bear a star; nt = no result given. The list is not random: actives were taken first. Their share in the collection is about 3.5%.

SMILES	TEAD-YAP inh	MITF inh	GPR151 activ	FBW7 activator	GPR151 conf act	GPR119 counter
CCOC(=O)c1c(NC(=O)COc2ccc3c(C)cc(=O)oc3c2)sc2c1CCC(C)C2 (stereo not drawn)	2.7	-4.5	5.4*	0.1	0.3	10.0
Fc1ccc(-c2cc3nc4c(c(N5CCOCC5)n3n2)CCC4)cc1	4.9	5.7	0.7	0.5	nt	nt
CON(C)S(=O)(=O)c1ccc(Cl)c(C(=O)OCc2ccc(C#N)cc2)c1	-9.1	2.6	0.1	0.3	nt	nt
Cc1cc(C)nc(/N=C(\N)Nc2ccc([N+](=O)[O-])cc2C)n1	-1.2	0.3	2.3	-0.1	nt	nt
CCOc1ccc(-c2nnn(CC(C)=O)n2)cc1	-68.4	-8.8	10.0*	-0.2	0.1	14.2
CN1C(=O)c2cccc(NC(=O)c3ccc4ccccc4c3)c2C1=O	-0.1	3.2	7.6*	0.0	1.1	3.6
COC(=O)c1ccc(Nc2nc3ccccc3n3c(C)nnc23)cc1	4.1	-3.2	1.9	-0.1	nt	nt
CCC(=O)n1c(=O)oc2ccc(Cl)cc21	-10.0	-11.2	0.5	0.2	nt	nt
COc1ccc(-c2nn(-c3ccccc3)cc2C(N)=O)cc1	-17.0	20.3	0.7	0.4	nt	nt
O=S(=O)(c1ccc(F)c(Cl)c1)N1CCCC(N2CCOCC2)C1 (stereo not drawn)	7.2	-3.1	12.1*	0.2	0.7	4.6
Cc1ccc(-c2csc3nc[nH]c(=O)c23)cc1	-2.2	-13.1	-1.5	-0.1	nt	nt
CC1CCC(Nc2nc3ccccc3c3nc(-c4cccnc4)nn23)CC1 (stereo not drawn)	-2.2	-0.7	8.1*	-0.1	0.6	10.3
O=C(CCN1CCOCC1)c1ccc(F)cc1	-3.0	-12.1	-0.4	-0.3	nt	nt
COc1ccc(-c2noc(Nc3ccc(C(C)C)cc3)n2)cc1	-10.6	14.7	-0.5	0.8	nt	nt
COc1ccc(CCNc2nc(-c3c(C)nn(C)c3C)nc3c2ncn3-c2ccsc2)cc1	-6.0	4.7	3.2	-0.1	nt	nt
COc1ccc2nc(C3CCN(Cc4ccc(Cl)cc4S(C)(=O)=O)CC3)[nH]c2c1	16.9	6.8	1.0	0.0	nt	nt
COc1ccc(S(=O)(=O)Nc2ccccc2SC)cc1Cl	-3.2	-1.5	5.2*	-0.3	-0.7	-4.1
CCOC(=O)C1=C(C)N=c2s/c(=C\c3ccc(C(C)C)cc3)c(=O)n2C1c1ccc(OC)cc1 (stereo not drawn)	-8.4	-1.8	7.0*	-0.2	-0.2	-2.0
CCOC(=O)C(N)CSC1CCCCO1 (stereo not drawn)	-5.5	35.0	8.2*	0.1	-0.2	-1.0
CCOc1ccc(Cl)cc1S(=O)(=O)NC(C)c1ccccc1 (stereo not drawn)	-8.9	-6.3	5.1*	0.1	-0.3	5.2
O=C(O)c1ccc(CNc2c(N3CCCCC3)c(=O)c2=O)cc1	-6.0	0.5	7.5*	0.2	0.3	-1.5
COc1cc(C#N)ccc1OCC(=O)N(C)Cc1ccc(F)cc1	-11.4	-15.2	8.0*	-0.3	1.4	-7.8
COCCN1C(=S)NC2CC1(C)Oc1ccccc12 (stereo not drawn)	-6.7	-10.4	6.1*	0.0	-0.3	-9.8
O=C(Nc1ccc2oc(-c3cc(Br)ccc3Cl)nc2c1)c1ccc([N+](=O)[O-])o1	13.8	5.9	0.6	0.0	nt	nt
CC(C)(C)OC(=O)N1CCCC(c2nc(-c3ccncc3)no2)C1 (stereo not drawn)	-5.7	-4.6	5.5*	0.1	0.1	9.9
CC(=O)NS(=O)(=O)c1ccc(NC(=O)Nc2ccc(Cl)cc2)cc1	1.7	0.3	7.4*	0.0	-0.7	-3.3
CCOC(=O)C1=C(C)N=c2s/c(=C\c3ccc(O)cc3)c(=O)n2C1c1ccc(OC(C)C)cc1 (stereo not drawn)	5.8	7.7	0.6	0.3	nt	nt
COc1cc(CNC(=O)c2c(-c3ccccc3Cl)noc2C)cc(OC)c1OC	-1.9	11.6	0.5	0.0	nt	nt
